Results taken from the supplement of paper PMC11417369.
± gives the standard deviation of the averaged measurements. In all, about 25,000 sequences were measured (“ln(normalized median fluorescence intensity)”: median about 10, highest 2% from about 12 on). The list comes from a sample in which the highest values are over-represented; it also holds similar and randomly drawn sequences.

Tested on: PfAP2-G AP2 domain (GST-tagged)
Assay: gcPBM binding intensity (ln(normalized median fluorescence intensity)); higher = stronger DNA binding
How it was run: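 The highest Masliner-normalised natural-log median intensity across replicate spots of either probe orientation is reported as binding intensity. GST-tagged P. falciparum DNA-binding domains expressed in E. coli were applied for 1 h to an Agilent 4 × 180k array of primer-extended double-stranded 36-bp intergenic genomic probes plus negative controls, and bound protein was detected with Alexa488 anti-GST antibody and scanned at 488 nm.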

Sequence | gcPBM binding intensity (ln)
AATATAAATAAAAAATTGATTTCTTTAAAAAGGTAT [CACACA_negctrl_site1038] | 9.67 ± 0.18
TAATGTAATACATATTGTACACATACATATATATTT [XGTACX_site7531] | 11.2 ± 0.71
CTTTTGCCCAAAAAGGTACACACCACAATGTACATA [CACACA_site809] | 11.6 ± 0.91
TTTGTATAATACATGTGTACGTATTTTTATATAAAT [XGTACX_site8656] | 11.6 ± 0.95
TTGTACTACAATCCTTTATTTATTTAAACCTGTATG [CACACA_negctrl_site428] | 11.6 ± 1.1
TAATAAAACATATATACACACATTAGATATACATAT [CACACA_site6897] | 9.92 ± 0.057
GGTATATAAAAATATTGTACTTAAAAAAATATGTAT [XGTACX_site6253] | 11.4 ± 0.99
TATATATGTATGTATTGTACAATTAAAAATATGTAT [XGTACX_site3990] | 10.8 ± 0.43
TTAAGTAGTACATACACACACATATACAAAAAGAAA [CACACA_site3972] | 11.7 ± 1.2
GTAATAATTTTTTGTAGTACACAAAAATTCATATTT [XGTACX_site2699] | 11.7 ± 1.1
ATAAAAATAAATAAATGTACATATATATATATATAT [XGTACX_site1277] | 11.1 ± 0.58
ATATAATATTACACAAGTACAAAAATTAATACTAAA [XGTACX_site482] | 11.1 ± 0.61
TATATACACATATATAAACACACAAAAAAAAAAAAA [CACACA_site8626] | 9.89 ± 0.48
GTATAACTTTTGCGCGTACACACATTTATCCTCTTT [CACACA_site208] | 11.7 ± 0.86
ATAATAAATTATTATGTACACACATAATAGTATATA [CACACA_site8538] | 11.3 ± 0.88
AAAATAATGTTTATATGTACATATATATATATATAT [XGTACX_site8815] | 11 ± 0.57
TTCGACGAGAGCAAGTGTACTCTTGAATAATTTATA [XGTACX_site7613] | 11.3 ± 0.9
TTTGTAATAAACTACTTTTTTTTTTTTTTTTTTTTT [CACACA_negctrl_site571] | 10.9 ± 0.35
ATATTTATATTTTCATGTACGTATTTTTATATATAT [XGTACX_site8478] | 11.6 ± 0.96
TATTCGTGCAATAGTAGTACACTTAAAAATTATTCA [XGTACX_site269] | 11.6 ± 1.1
ATATATATATATATATGTACACATATATGTGTTTGT [XGTACX_site62] | 11.4 ± 0.88
ATATATAACGGGCACACACACATTTACGTATGAATA [CACACA_site1833] | 10.7 ± 0.43
TATGTATATTTTTTTGTGCACATATATATATATATA | 10.4 ± 0.35
GCTAGTTTTTTTTGGCGTACAGTACCGGTTTACTTT [XGTACX_site2606] | 11.6 ± 1
TTAATTTTATTTTTTTGTACACATAAATATTATAAA [XGTACX_site4680] | 11.4 ± 0.91
